A selection: hits, their analogues and other compounds. The true share with any hit is near 2.3%.
CHO-K1 Ca PAM – nonselective activator or artifact in parental CHO-K1 calcium assay | activation, % at 3 µM | hit rate 0.02% among 360,000 | AID 602247 | ATP EC20, Fluo-8 calcium fluorescence; 0% at ATP EC20, 100% at ATP max;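 active = activation above the run cutoff, the mean activation of all test compounds plus 3 SD, cut at about 40% in these data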;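 also: peak over basal fluorescence ratio in a 140 s read after ATP addition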
M1 ag parental – counter-screen for M1 agonists: effect in parental CHO-K1 cells; Fluo-8 calcium fluorescence; scaled to maximal ATP response, vehicle zero; activation, % at 3 µM; hit rate 0.48% among 360,000; AID 602248; in the data active = activation above about 15%;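 also: untransfected CHO-K1 host cells lacking M1 receptor as counterscreen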
CHRM1 PAM – human CHRM1 positive allosteric modulation; CHO-K1 hM1, Fluo-8 calcium fluorescence, ACh EC20; 0% = ACh EC20, 100% = maximal ACh; activation, % at 3 µM; hit rate 0.088% among 360,000; AID 588819; in the data active = activation above about 19%, passing the limit was not always enough
Target sequence (P11229 whole entry, looked up): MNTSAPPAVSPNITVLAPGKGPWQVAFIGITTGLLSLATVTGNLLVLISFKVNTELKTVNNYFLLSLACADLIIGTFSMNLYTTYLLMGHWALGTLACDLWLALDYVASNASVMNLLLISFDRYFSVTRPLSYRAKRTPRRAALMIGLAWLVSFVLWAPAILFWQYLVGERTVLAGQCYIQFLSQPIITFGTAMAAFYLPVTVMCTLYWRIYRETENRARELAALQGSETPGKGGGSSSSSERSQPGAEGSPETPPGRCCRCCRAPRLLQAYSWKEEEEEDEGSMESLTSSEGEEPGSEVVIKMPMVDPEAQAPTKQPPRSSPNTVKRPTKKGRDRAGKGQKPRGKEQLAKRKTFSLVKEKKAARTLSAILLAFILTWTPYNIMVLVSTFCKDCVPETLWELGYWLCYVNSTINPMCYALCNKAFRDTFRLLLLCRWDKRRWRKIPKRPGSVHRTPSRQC
CHRM1 agonist – activates human CHRM1 receptor. CHO-K1 hM1, Fluo-8 calcium fluorescence, agonist mode; 0% DMSO, 100% acetylcholine EC100. P11229. hit rate 0.33% among 360,000. activation, % at 3 µM;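 active = activation above the run's mean compound activation plus 3 SD, cut at about 16% in these data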;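 also: peak over basal fluorescence ratio within a 140 s kinetic read after compound addition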
M1 antag – antagonists of human M1 muscarinic receptor. P11229. CHO-K1 hM1, Fluo-8 calcium fluorescence, ACh EC80 antagonist. inhibition, % at 3 µM. hit rate 1.3% among 360,000. AID 588852;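 active = percent inhibition above its own plate's cutoff, namely the mean of that plate's compound wells plus 3 SD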;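 also: peak over basal fluorescence ratio during 140 s after agonist addition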
CHO-K1 Ca antag – nonselective inhibitor or artifact in parental CHO-K1 cells; AID 602250; hit rate 0.6% among 360,000; inhibition, % at 3 µM; ATP-induced calcium, Fluo-8 fluorescence;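 active = inhibition above a per-plate cutoff, the plate's mean sample inhibition plus 3 SD, cut at about 24% in these data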
Of the large screens only hits and unclear results are named; the others gave an inactive call.

COc1ccc(CCNc2nc3ccccc3n3nnnc23)cc1OC	CHO-K1 Ca antag 26.7
O=C(OCC(=O)C12CC3CC(CC(C3)C1)C2)c1cnccn1	none
COc1ccc(C(=O)C[n+]2ccc3c(c2)nc(-c2ccccc2)n3C)cc1	M1 antag 57
CCOC(=O)C1CCCN(C2CC(=O)N(c3cccc(C)c3)C2=O)C1 (stereo not given)	CHRM1 agonist 47
Cn1cnc(C(=O)NCc2ccc(CNC(=O)OC(C)(C)C)cc2)c1C(=O)NCc1ccc(CNC(=O)OC(C)(C)C)cc1	none
CN(Cc1ccccc1)S(=O)(=O)c1ccc(N2CCCC2=O)cc1	M1 ag parental 16
CN1CCN(C2=Cc3ccccc3Sc3cc(F)c(F)cc32)CC1	M1 antag 70
O=C(NCCOC(=O)Nc1cccc2ccccc12)OCc1ccccc1	none
COc1ccc(NC(=O)CC(NCc2ccccn2)C(=O)O)cc1 (stereo not given)	M1 ag parental 18
CC1CC2(CCCCC2)N2C(=O)C(=O)c3cccc1c32 (stereo not given)	CHRM1 agonist 17
CC1CCN(S(=O)(=O)c2ccc(NC(=O)CN3CCCC3)cc2)CC1	none
CCCCCCCCCn1c2c(c(=N)c3c1CCC3)CCCC2	M1 antag 49, CHO-K1 Ca antag 38
CCCCCCOC1(c2ccccc2)OC(=O)c2ccccc21 (stereo not given)	none
CCOC(=O)[C@@H]1[C@H]2COc3cc(OC)ccc3[C@H]2N2C(=O)N(c3cccc(F)c3)C(=O)[C@@]12C	M1 antag 31
Cc1c(C(=O)OC(C)C(=O)N(C)Cc2ccccc2)oc2ccccc12 (stereo not given)	none
CCN(CC)S(=O)(=O)c1ccc(S(=O)(=O)Nc2ccc3c(c2)oc2ccccc23)cc1	CHO-K1 Ca antag 25
COc1cc(/C=N\n2nnnc2N)ccc1OCc1ccc(F)cc1	M1 antag active
CC1CCCC(NC(=O)COC(=O)c2cc(=O)[nH]c3ccccc23)C1C (stereo not given)	none
CCOc1ccc(S(=O)(=O)NCCSCc2ccco2)cc1	none
COc1ccc(OC)c(NC(=O)C(=O)NNC(=O)C23CC4CC(CC(C4)C2)C3)c1	M1 ag parental 24.5
CC(C)c1ccc(NC(=O)c2cc(S(=O)(=O)N3CCCC3)c[nH]2)cc1	M1 antag 35.4
COc1ccc(C(=O)C2CCN(C(=S)NCCc3ccccc3)CC2)cc1	none
COc1ccccc1C(=O)NC(=S)NNC(=O)c1sc2ccccc2c1Cl	none
O=C1c2cccc3c(N4CCCCC4)ccc(c23)C(=O)N1c1cccc(O)c1	M1 ag parental 30.5, CHRM1 agonist 36.2, M1 antag 31.9
COc1ccc(/C=N/n2nnnc2N)c(OC)c1	M1 antag 38
O=C(COc1ccc(Br)cc1CNCCc1ccccc1)NCc1ccccc1	M1 antag 36.2
CCc1[nH]nc(C(=O)NC2CCCN(Cc3ccccc3F)C2)c1C (stereo not given)	M1 antag 40.3
O=[N+]([O-])c1ccc(N2CCN(C(=S)NC3CCCCC3)CC2)cc1	M1 antag 20.9
CCCCCOc1ccc(Br)cc1CSC(=N)N	M1 antag 24.1, CHO-K1 Ca antag 24.2
O=S1(=O)CC(N2CC=CC2)CN1Cc1cn(Cc2ccc(F)cc2)nn1 (stereo not given)	none (no result: CHRM1 PAM, CHRM1 agonist, M1 antag)
COc1cccc(Nc2nc(C(N)c3ccccc3)cs2)n1 (stereo not given)	none
COc1ccc(CN(C)Cc2c(O)ccc3cc(Br)ccc23)cc1OC	none
CCOc1ccc(CNC(=S)NCc2ccc(OCC)cc2)cc1	none
CN1CCC(OC(c2ccccc2)c2ccccc2)CC1	M1 antag 99.5
O=C1C(=Cc2cn(-c3ccccc3)nc2-c2ccc(OCc3ccccc3)cc2)SC(=S)N1CCS(=O)(=O)O	none
Fc1ccccc1C1c2[nH]c3ccccc3c2CCN1CCCn1cccn1 (stereo not given)	M1 antag 38
CCc1ccc(C(C(=O)NC2CCCCC2)N(C(=O)c2csnn2)C2CC2)cc1 (stereo not given)	none
CC(C)(C)C(=O)N1CCN(c2ccnc3cc(Cl)ccc23)CC1	none
CCn1c(COc2cccc(C)c2C)nnc1SCC(=O)Nc1cc(C)on1	M1 ag parental 17.5
COc1ccc(C)cc1N/C(N)=N/c1nc(C)cc(C)n1	none
O=C1CC(C(=O)N2CCc3ccccc32)CN1c1cccc(C(F)(F)F)c1 (stereo not given)	none
COc1ccccc1N1CCN(Cc2nc(-c3ccc(F)cc3)oc2C)CC1	none
CCN(CC)c1ccc(C=C2C(=O)OC3(CCCCC3)OC2=O)cc1	none
COC(=O)CCN(C(=O)c1ccc(N2CCCCC2)c([N+](=O)[O-])c1)c1ccccn1	M1 ag parental 20
CC(CCc1ccc(O)cc1)N(C)CCc1ccccc1 (stereo not given)	M1 antag 55.9
CC1(C(=O)NS(=O)(=O)c2ccc(C#N)cc2)CCN1C(=O)CC1CC1 (stereo not given)	none
COc1ccc(CN2CCNC(=O)C2CC(=O)N(C)C2CCOCC2)cc1OC (stereo not given)	none
CC(CC(=O)N1CCN(c2cccc(Cl)c2)CC1)S(=O)(=O)c1ccc2c(c1)NC(=O)CO2 (stereo not given)	M1 antag 66
O=C1C=C(c2ccccc2)CO1	none
CCOc1ccccc1NC(=O)CCSc1nc2n[nH]c(C)c2c(=N)n1-c1ccccc1Cl	M1 antag 34
CCN(CC)S(=O)(=O)c1ccc(OC)c(NC(=O)OCc2ccccc2)c1	none
COc1cccc(CN2CCN(Cc3cc(OC)c(OC)c(OC)c3)CC2)c1OC	none
O=C(COC(=O)CCc1nc2ccccc2c(=O)[nH]1)Nc1ccccc1OC(F)F	CHRM1 PAM 23.9
COc1ccc(NC(=O)CN2CCN(CC(=O)Nc3ccc(OC)cc3)CC2)cc1	none
O=C(Nc1nnc(SCc2ccccn2)s1)C1CC(=O)N(c2ccc(F)cc2)C1 (stereo not given)	M1 antag 25
Fc1ccc2[nH]c3c(NCc4ccccc4)ncnc3c2c1	M1 ag parental 19.1, CHO-K1 Ca antag 33.7
OC1(c2ccc(Br)cc2)CCN(Cc2cccc(Br)c2)CC1	M1 antag 35.2
CCOc1ccccc1CN1CCN(Cc2ccc(C)o2)CC1CCO (stereo not given)	none
CC(C)c1cccc(C(C)C)c1NC(=O)OC1CCCCC1	none
CN(C)CCC(O)(c1ccccc1)c1ccccc1Cl (stereo not given)	M1 antag 38
Cc1sc(NC(=O)CSC2=NCCS2)nc1-c1ccccc1	none
COC(=O)c1ccc(NC(=O)Nc2ccc(F)cc2)cc1	none

High-throughput results deposited in PubChem BioAssay by The Scripps Research Institute Molecular Screening Center.
